# Assay results as given in PubChem BioAssay AID1376 (SRMLSC, 2008).
# “And” between values parts separate entries of the source, which are not always exact repeats. Equal entries are not always repeated. Out of some 220,000 compounds screened, about 530 (0.24%) were called active. The full list was thinned out, with actives kept by preference. Potency and affinity values are given separately. Unmarked numbers belong to inactive results. No stated cut-off is given here; in the data, active means inhibition above about 13%; inconclusive means no clear call, values can overlap the other calls; inactive means below that.
# Molecular target: Bifunctional protein GlmU (Mycobacterium tuberculosis (strain ATCC 25618 / H37Rv)) (UniProt P9WMN3)
# Assay: inhibition of mycobacterial GlmU enzyme – biochemical, glucosamine-1-phosphate acetyltransferase (AID 1376);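 further: 0% = complete reaction with vehicle and 100% = reaction without substrate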
# Conditions: M. tuberculosis GlmU acetyltransferase enzyme assay; hits give high values;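 tested at 30 µM in the primary screen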
# Bifunctional protein GlmU (Mycobacterium tuberculosis (strain ATCC 25618 / H37Rv)), sequence (P9WMN3 whole entry, looked up): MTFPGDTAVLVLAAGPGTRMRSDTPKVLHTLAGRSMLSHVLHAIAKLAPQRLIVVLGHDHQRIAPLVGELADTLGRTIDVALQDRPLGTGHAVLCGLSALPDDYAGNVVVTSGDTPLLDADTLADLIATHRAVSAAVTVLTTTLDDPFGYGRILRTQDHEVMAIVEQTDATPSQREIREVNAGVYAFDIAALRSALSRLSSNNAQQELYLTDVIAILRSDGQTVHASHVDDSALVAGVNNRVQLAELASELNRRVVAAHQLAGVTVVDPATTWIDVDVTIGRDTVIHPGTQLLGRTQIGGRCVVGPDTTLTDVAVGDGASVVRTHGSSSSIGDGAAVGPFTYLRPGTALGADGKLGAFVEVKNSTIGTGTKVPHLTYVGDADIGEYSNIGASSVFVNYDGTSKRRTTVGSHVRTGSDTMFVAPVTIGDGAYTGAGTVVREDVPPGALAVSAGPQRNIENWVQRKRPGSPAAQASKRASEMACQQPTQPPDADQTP
row,Compound,inhibition
1,COc1ccc(OC)c(C(c2c(O)c3ccccc3oc2=O)c2c(C)n(C)n(-c3ccccc3)c2=O)c1 (stereo unspecified),13.2% (active)
2,O=C(CCc1nc2ccccc2c(=O)[nH]1)OCc1ccc(Cl)cc1Cl,-1.63%
3,O=c1/c(=C\c2cccn2-c2ccccc2)sc2nc3ccccc3n12,-1.22%
4,COc1ccc(NC(=O)C(c2ccccc2)c2ccccc2)cn1,-4.39%
5,CC(=O)c1ccc(NC(=S)NC(=O)c2c(Cl)c(C)nn2C)cc1,5.85%
6,Cc1cc(C)n(-c2ccc(Oc3ccccc3)c(S(=O)(=O)O)c2)n1,12.6%
7,O=C1C(Cl)=C(NCCc2ccccc2)C(=O)N1CCc1ccccc1,1.54%
8,COc1cc(/C=N/NC(=O)c2cccc([N+](=O)[O-])c2)ccc1OCc1ccccc1,1.61%
9,Cn1cccc1/C=C1/C(=O)NC(=O)N(Cc2ccc(F)cc2)C1=O,-4.26%
10,COC(C[C@@H]1O[C@@H]1C(=O)[C@@H](C)OCc1ccccc1)OC,14.7% (active)
11,Cn1cnnc1SCc1ccc(C(=O)N/N=C(\CCC(=O)O)c2ccc(C(C)(C)C)cc2)cc1,-2.55%
12,CCNc1cc(Nc2c(C)n(C)n(-c3ccccc3)c2=O)c([N+](=O)[O-])c2nonc12,2.95%
13,Nc1c(C(=O)c2ccc(F)cc2)oc2ccccc12,1.74%
14,O=C(/C=C/c1ccco1)Nc1ccccc1C(=O)O,15% (active)
15,CCOc1ccc(C(=O)NCC(=O)OCC(=O)Nc2ccc(C)c(S(=O)(=O)N(C)C)c2)cc1,-3.11%
16,O=C(O)c1cccc(N2C(=O)/C(=C/c3ccc(SCc4ccc(Cl)cc4)o3)SC2=S)c1,33.7% (active)
17,COc1ccc(-c2c3c(=O)n(C)c(=O)n(C)c3cn2-c2ccccc2)cc1,-0.39%
18,Cc1ccc(N/C=C/C(=O)c2cccs2)cc1C,-3.05%
19,Cc1c(C(=O)O)cccc1-n1c(C)cc(/C=N/Nc2ccc([N+](=O)[O-])cn2)c1C,3.53%
20,O=S(=O)(Nc1nc(CN2CCOCC2)nc2sc3c(c12)CCCC3)c1cc(F)ccc1F,2.36% and -0.91%
21,CCN(CC)C(=O)Cc1c(O)c2ccccc2[nH]c1=O,1.17%

row,Compound,inhibition
1,CCN(CC)S(=O)(=O)c1cc(NS(=O)(=O)c2cc(Cl)ccc2Cl)ccc1C,3.03%
2,O=C(Nc1cccc(NC(=O)c2nccc3ccccc23)c1)c1ccco1,-1.26%
3,N#Cc1ccc(N=c2ssnc2Cl)cc1,18.4%
4,CCCC(c1nnnn1CC(=O)OCC)N(Cc1cc2ccc(C)cc2[nH]c1=O)C1CCCC1 (stereo unspecified),7.33%
5,O=C(NCCCN1CCOCC1)c1sc2cc(Cl)ccc2c1Cl,4.82%
6,COc1ccc(C(CNC(=O)COc2ccccc2-c2ccccc2)N2CCOCC2)cc1 (stereo unspecified),-8.37%
7,Cc1cc(C)c(S(=O)(=O)/N=C2\C=CC(=O)C(Cl)=C2)c(C)c1,14.5% (active)
8,O=C1NC(=O)N(Cc2ccc(F)cc2)C(=O)/C1=C\c1ccc([N+](=O)[O-])s1,6.15%
9,CN1C(=O)S/C(=C/c2cccn2-c2cccc(C(=O)O)c2)C1=O,-3.46%
10,Cc1[nH]c2ccccc2c1C(=O)COC(=O)CCS(=O)(=O)c1ccccc1Cl,0.91%
11,COc1ccc(N2CC(C(=O)Nc3ccc4c(c3)OCO4)CC2=O)cc1 (stereo unspecified),-2.39%
12,COc1cc([N+](=O)[O-])ccc1NC(=O)Cc1ccc(F)cc1,4.76%
13,CCOc1ccc(NC(=O)CSc2n[nH]c(N)n2)c([N+](=O)[O-])c1,0.6%
14,CCCC(=O)Nc1cc(C(=O)O)ccc1S(=O)(=O)c1ccc(Cl)cc1,0.49%
15,N#C/C(=C\c1ccc([N+](=O)[O-])cc1)c1ccccn1,3.91%
16,CCCC1=NN2C(=N)/C(=C\c3ccc(SCc4ccco4)o3)C(=O)N=C2S1,30.6%
17,Cc1cccc(C)c1N1CCN(C(=O)N2CCOCC2)CC1,1.63%
18,CC(C)CN(C(=O)CSc1nnc2c(Cl)cc(C(F)(F)F)cn12)C1CCS(=O)(=O)C1 (stereo unspecified),52.2%
19,CCC(c1ccccc1)c1nnc(NC(=O)c2ccco2)s1 (stereo unspecified),4.36%
20,COc1ccc(CN2C(=O)NC(=O)/C(=C/c3ccc([N+](=O)[O-])s3)C2=O)cc1,6.92%
21,O=C(O)c1cc(S(=O)(=O)Nc2ccc(N3CCCCC3)cc2)ccc1Cl,14.1% (active)

row,Compound,inhibition
1,NS(=O)(=O)c1ccc(CCNC(=O)CCCC2=NS(=O)(=O)c3ccccc3N2)cc1,2.45%
2,Cc1ccc(NC(=O)COC(=O)Cn2cnc3ccccc32)c([N+](=O)[O-])c1,-0.59%
3,CCOC(=O)c1nc2sc3c(c2c(=O)[nH]1)CCCC3,4.84% and 1.97%
4,O=C(Cn1nc(-c2ccccc2)ccc1=O)N1CCC2(CC1)OCCO2,-1.66%
5,CCc1ccc2[nH]c(=O)c(CN(CCN(CC)CC)C(=O)NC3CCCCC3)cc2c1,-7.06%
6,Cc1ccc(C(=O)/C=C/Nc2ccc(S(=O)(=O)Nc3onc(C)c3C)cc2)cc1,14.2% (active)
7,Cc1cc(/C=c2/sc3nc4ccccc4n3c2=O)c(C)n1-c1ccccn1,6.87%
8,Oc1ccc(NCc2ccccc2OCc2ccccc2F)cc1,1.2%
9,O=C(CN1CCN(Cc2ccccc2Cl)CC1)N/N=C/c1ccco1,2.34%
10,Cc1cc(/C=C2\SC(=S)NC2=O)c(C)[nH]1,13.5% (active)
11,CN(C)c1ccc(C=C(c2nnnn2-c2ccccc2)c2nnnn2-c2ccccc2)cc1,-2.49%
12,O=C1c2cccc([N+](=O)[O-])c2C(=O)N1c1ccccc1,1.03%
13,COc1ccc(-c2cc(C(=O)N3CCN(c4ccccc4OC)CC3)no2)cc1OC,-2.36%
14,Cc1cccc(NC(=S)NNC(=O)c2csc3c2CCCC3)c1,13% (active)
15,OCC1(CCc2ccccc2)CCN(Cc2c(F)ccc(F)c2F)CC1,3.84%
16,O=C1NC(=O)/C(=C/c2ccc(O)cc2)S1,2.35%
17,CN(C)c1nc(-c2ccccc2)nc(-c2ccc(Cl)cc2)c1C#N,-2.64%
18,COCCCNC(=O)/C(C#N)=C/c1ccc(F)cc1,-2.31%
19,COc1ccc(C2C(C(C)=O)=C(O)C(=O)N2c2cccnc2)cc1OC (stereo unspecified),1.89%
